This passage reports composite z-score, composite Z-score and z-score results from PubChem BioAssay.

Active and inactive are the calls of the source.

One assay has as its target Albumin (Bos taurus) (UniProt P02769). The experiment in a line: compounds binding labelled BSA control protein – biochemical, small-molecule microarray, Alexa647 label, 635/667 nm fluorescence, artefact control for SMM control protein annotation, profiling panel (AID 1118).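 Also: score merges 667 nm emission intensity and signal-to-noise per printed compound spot.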 The conditions noted are these: BSA-A647 binding, fluorescence 635 nm, higher = more signal.
The nature of assay [1]: probe aXIP binding to arrayed compounds – biochemical, NeuroSMM set, 635/667 nm fluorescence, primary screen (AID 1119).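 Also: probe is the protein aXip251-270 applied at 1 µg/mL to compound-printed slides; binding of probe to printed compounds measured as 667 nm fluorescence plus signal to noise.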 The note with it: small-molecule microarray, higher = more signal, called active from +8 up or from −8 down.
The nature of assay [2]: probe aNOTCH3 binding on compound microarray – biochemical, small-molecule microarray, 635/667 nm fluorescence, primary screen (AID 1120).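 Also: probe is a biotin-tagged antibody raised against NOTCH3 rather than NOTCH3 protein; score merges spot fluorescence near 667 nm with spot signal to noise.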 The note with it: higher = more signal.
Assay [3] can be described thus: probe aNOTCH2 binding on compound microarray – biochemical, small-molecule microarray, 635/667 nm fluorescence, primary screen (AID 1121).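 Also: score merges feature fluorescence read at 667 nm with its signal to noise.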 The note with it: higher = more signal.
Assay [4] addresses Carbonic anhydrase 2 (Homo sapiens) (UniProt P00918). The experiment in a line: compounds binding carbonic anhydrase 2 – biochemical, small-molecule microarray, Alexa647-labelled CAII, profiling panel (AID 1122). The conditions noted are these: CAII-A647 binding fluorescence, higher = more signal.
Assay [5] can be described thus: COS7 lysate on small-molecule microarray, probe aHis, 635 nm (AID 1123).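 Also: z-score combines 667nm fluorescence intensity with signal-to-noise per printed compound spot.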 The note with it: COS7 cell lysate, fluorescence, higher = more signal.
Assay [6] can be described thus: probe aLAP1 signal on lysate-treated microarray – cell lysate, small-molecule microarray, COS7 lysate, primary screen (AID 1124).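 Also: lysate comes from COS7 cells expressing LAP1 and is applied at 0.3 µg/mL; score merges spot fluorescence near 667 nm with signal-to-noise over triplicate slides.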 The conditions noted are these: probe aLAP1, fluorescence, higher = more signal.
A further assay deals with Sam68 (KHDRBS1). The experiment in a line: compounds binding KHDRBS1 protein – biochemical, small-molecule microarray, 635 nm fluorescence, primary screen (AID 1125).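 Also: score merges 667 nm channel intensity with signal to noise over triplicate slides.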 The conditions noted are these: higher = more signal.
In assay [7] the test system is Chordin-like protein 2 (CHRDL2). The experiment in a line: compounds binding chordin-like 2 – biochemical, small-molecule microarray, 635 nm fluorescence, primary screen (AID 1126).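 Also: printed compound slides probed with Chrdl2 protein at 4 µg/mL for 1 h at 4 C; score merges 667 nm emission intensity with signal to noise over three replicate slides.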 The conditions noted are these: fluorescence 635 nm, higher = more signal.
Assay [8] addresses Concanavalin-A (Canavalia ensiformis) (UniProt P02866). The experiment in a line: compounds binding concanavalin A lectin – biochemical, small-molecule microarray, Alexa647 label, 635 nm, artefact control for SMM control protein annotation, primary screen (AID 1127).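 Also: z combines 667 nm emission intensity with signal-to-noise across three replicate slides.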 The conditions noted are these: ConA-A647 binding fluorescence, higher = more signal.
Assay [9] in a line: compounds binding Alexa647 anti-His antibody – biochemical, small-molecule microarray, 635 nm fluorescence, artefact control for SMM control protein annotation, primary screen (AID 1128).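 Also: score merges feature fluorescence with signal-to-noise for each printed compound spot.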 The note with it: higher = more signal.
In assay [10] the test system is Human papillomavirus type 1a E7 protein (residues 1-88). Kind of assay: HPV1a E7 small-molecule binders, primary screen, biochemical, small-molecule microarray, residues 1-88, 635 nm (AID 1129). The conditions noted are these: small-molecule microarray binding, fluorescence 635 nm; higher = more signal.
Assay [11] deals with Focal adhesion kinase 1 (Homo sapiens) (UniProt Q05397). The experiment in a line: PTK2 protein binding on printed compound slides – biochemical, small-molecule microarray, 635/667 nm fluorescence, BSA, DTT, primary screen (AID 1130).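 Also: composite of spot emission at 667 nm and signal to noise over triplicate slides.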 The conditions noted are these: 635 nm fluorescence, higher = more signal.
Assay [12] relates to Fibrinogen (Alexa647-labelled). Kind of assay: Alexa647-fibrinogen binding to printed small molecules – biochemical, small-molecule microarray, 635/667 nm fluorescence, artefact control for SMM control-protein annotation, profiling panel (AID 1131).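 Also: z-score merges 667 nm fluorescence with per-spot signal-to-noise over triplicate slides.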 The conditions noted are these: fibrinogen-A647 binding fluorescence, higher = more signal.
Assay [13] deals with Follistatin (Homo sapiens) (UniProt P19883). The experiment in a line: FST protein binding to printed compounds – biochemical, small-molecule microarray, 635/667 nm fluorescence, primary screen (AID 1132). The note with it: 635 nm fluorescence, higher = more signal.
The target in assay [14] is Fibroblast growth factor 2 (Homo sapiens) (UniProt P09038). The experiment in a line: basic fibroblast growth factor binding to printed compounds – biochemical, small-molecule microarray, 635/667 nm fluorescence, primary screen (AID 1133). The conditions noted are these: FGF2, fluorescence 635/667, higher = more signal.
Assay [15] can be described thus: JC-1 mitochondrial potential readout, lung cancer cells – cell-based, A549, JC-1 fluorescence, basal, 24 h, 100 nL, profiling panel (AID 1138).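 Also: A549 lung adenocarcinoma cells under basal conditions with no added stimulus; test concentration not given here.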 The note with it: higher = more signal.
The test system of another assay is Lefty1. The experiment in a line: Lefty1 protein binding to printed compounds – biochemical, small-molecule microarray, 635/667 nm fluorescence, primary screen (AID 1139). The conditions noted are these: fluorescence 635/667, higher = more signal.
Assay [16] deals with wheat germ agglutinin (Triticum aestivum), Alexa647-labelled. Kind of assay: Alexa647-WGA lectin binding to printed small molecules – biochemical, small-molecule microarray, 635/667 nm fluorescence, artefact control for SMM control-protein annotation, profiling panel (AID 1140).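 Also: score merges 667 nm feature emission with signal to noise over triplicate slides.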 The conditions noted are these: WGA-A647 binding, 635 nm fluorescence, higher = more signal.
The target in assay [17] is Luciferin 4-monooxygenase (Photinus pyralis) (UniProt P08659). Kind of assay: inhibition of purified Photinus pyralis luciferase – biochemical, luminescence, purified enzyme, 2006 set, primary screen (AID 1141).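 Also: cell-free assay with purified firefly luciferase at 100 ng per well in PBS; test concentration not given here.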 The conditions noted are these: purified firefly luciferase, SteadyGlo luminescence, 30 min; higher = more signal, called active from +8 up or from −8 down.
Sequence of Luciferin 4-monooxygenase (Photinus pyralis) (P08659 whole entry, looked up): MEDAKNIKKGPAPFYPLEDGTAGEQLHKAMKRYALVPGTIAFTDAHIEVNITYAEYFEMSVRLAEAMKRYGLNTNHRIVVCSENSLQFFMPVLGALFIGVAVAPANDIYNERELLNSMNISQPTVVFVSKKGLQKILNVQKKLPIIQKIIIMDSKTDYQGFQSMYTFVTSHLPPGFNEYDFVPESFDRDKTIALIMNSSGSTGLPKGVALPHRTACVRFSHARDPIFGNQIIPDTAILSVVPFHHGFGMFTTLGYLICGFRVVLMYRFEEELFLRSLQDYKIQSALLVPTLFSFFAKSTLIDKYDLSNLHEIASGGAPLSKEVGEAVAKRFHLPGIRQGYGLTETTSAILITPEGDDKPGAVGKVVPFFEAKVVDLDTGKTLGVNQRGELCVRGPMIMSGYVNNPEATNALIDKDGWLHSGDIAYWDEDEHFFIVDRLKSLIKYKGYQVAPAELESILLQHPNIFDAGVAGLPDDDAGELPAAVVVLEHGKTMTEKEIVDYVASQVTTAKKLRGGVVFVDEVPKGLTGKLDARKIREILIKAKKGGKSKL

Sequence of Albumin (Bos taurus) (P02769 whole entry, looked up): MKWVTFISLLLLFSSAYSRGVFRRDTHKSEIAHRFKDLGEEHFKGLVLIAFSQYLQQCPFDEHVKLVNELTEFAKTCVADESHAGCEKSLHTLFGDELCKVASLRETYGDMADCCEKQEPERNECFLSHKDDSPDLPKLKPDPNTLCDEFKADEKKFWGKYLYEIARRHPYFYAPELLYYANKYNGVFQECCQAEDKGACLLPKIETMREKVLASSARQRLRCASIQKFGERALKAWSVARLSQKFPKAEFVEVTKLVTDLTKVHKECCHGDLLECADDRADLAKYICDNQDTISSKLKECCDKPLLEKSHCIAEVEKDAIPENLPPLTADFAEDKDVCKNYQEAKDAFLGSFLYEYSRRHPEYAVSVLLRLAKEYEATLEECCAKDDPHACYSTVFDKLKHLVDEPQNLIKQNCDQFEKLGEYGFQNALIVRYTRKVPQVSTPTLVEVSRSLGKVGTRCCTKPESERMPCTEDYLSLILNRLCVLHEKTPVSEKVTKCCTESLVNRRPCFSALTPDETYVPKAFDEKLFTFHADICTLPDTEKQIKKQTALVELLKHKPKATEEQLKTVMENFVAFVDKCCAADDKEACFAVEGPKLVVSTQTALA
Sequence of Concanavalin-A (Canavalia ensiformis) (P02866 whole entry, looked up): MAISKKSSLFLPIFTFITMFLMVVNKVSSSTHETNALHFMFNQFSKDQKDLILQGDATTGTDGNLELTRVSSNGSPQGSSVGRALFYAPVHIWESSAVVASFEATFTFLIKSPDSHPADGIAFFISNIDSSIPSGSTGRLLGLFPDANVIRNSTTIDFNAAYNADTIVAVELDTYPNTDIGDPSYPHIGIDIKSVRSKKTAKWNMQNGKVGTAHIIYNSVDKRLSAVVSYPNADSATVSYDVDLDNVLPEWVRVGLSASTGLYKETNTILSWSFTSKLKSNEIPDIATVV
Sequence of Fibroblast growth factor 2 (Homo sapiens) (P09038 whole entry, looked up): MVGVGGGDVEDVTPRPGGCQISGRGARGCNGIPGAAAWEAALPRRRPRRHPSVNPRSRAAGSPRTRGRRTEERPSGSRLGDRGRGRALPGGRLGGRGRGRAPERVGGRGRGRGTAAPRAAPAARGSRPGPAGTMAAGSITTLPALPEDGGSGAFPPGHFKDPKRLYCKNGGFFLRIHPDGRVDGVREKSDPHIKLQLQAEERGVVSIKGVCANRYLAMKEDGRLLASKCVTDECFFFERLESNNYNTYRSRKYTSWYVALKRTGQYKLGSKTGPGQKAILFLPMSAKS
Sequence of Focal adhesion kinase 1 (Homo sapiens) (Q05397 whole entry, looked up): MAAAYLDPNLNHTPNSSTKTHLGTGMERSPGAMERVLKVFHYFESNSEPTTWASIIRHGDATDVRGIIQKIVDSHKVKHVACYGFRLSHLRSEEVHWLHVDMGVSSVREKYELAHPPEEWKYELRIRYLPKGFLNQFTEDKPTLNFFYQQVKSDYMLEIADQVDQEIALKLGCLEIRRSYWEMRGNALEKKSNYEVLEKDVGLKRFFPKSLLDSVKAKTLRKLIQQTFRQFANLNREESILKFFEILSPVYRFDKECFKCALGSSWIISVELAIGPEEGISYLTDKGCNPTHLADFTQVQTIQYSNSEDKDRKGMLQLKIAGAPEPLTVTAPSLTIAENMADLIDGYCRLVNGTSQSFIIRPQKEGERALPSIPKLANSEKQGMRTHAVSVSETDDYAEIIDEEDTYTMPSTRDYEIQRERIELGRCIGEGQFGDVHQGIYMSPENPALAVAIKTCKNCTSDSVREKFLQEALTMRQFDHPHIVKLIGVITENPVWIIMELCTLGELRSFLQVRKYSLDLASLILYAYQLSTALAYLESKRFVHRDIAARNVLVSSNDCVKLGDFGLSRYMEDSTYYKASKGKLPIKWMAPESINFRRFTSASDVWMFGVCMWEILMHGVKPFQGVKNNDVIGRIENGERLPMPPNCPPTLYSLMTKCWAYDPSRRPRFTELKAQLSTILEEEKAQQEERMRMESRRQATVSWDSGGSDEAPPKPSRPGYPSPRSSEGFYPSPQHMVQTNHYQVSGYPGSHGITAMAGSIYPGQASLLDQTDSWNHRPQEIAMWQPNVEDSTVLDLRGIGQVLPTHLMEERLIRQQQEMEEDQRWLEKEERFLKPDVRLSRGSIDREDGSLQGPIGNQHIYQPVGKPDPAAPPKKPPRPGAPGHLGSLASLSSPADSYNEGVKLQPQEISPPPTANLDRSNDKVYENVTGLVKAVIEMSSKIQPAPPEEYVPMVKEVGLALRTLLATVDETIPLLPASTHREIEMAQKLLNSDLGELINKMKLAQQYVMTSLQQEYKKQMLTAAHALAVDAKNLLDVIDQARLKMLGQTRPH
Sequence of Follistatin (Homo sapiens) (P19883 whole entry, looked up): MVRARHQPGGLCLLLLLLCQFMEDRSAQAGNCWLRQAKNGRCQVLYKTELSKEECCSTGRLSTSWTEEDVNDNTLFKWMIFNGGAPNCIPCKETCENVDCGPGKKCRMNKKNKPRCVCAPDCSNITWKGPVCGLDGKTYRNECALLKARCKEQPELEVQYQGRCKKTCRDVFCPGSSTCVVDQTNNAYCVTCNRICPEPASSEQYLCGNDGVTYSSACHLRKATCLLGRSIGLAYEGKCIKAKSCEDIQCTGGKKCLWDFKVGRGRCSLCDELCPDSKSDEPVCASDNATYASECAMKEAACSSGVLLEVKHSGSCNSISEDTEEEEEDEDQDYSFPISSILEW

Consider `C=C(COC)/C(=C/C[C@H](OC(=O)c1ccncc1)c1ccc(CO)o1)c1cc(C(=O)OC)ccc1OC`, for which the composite z-score with Albumin (Bos taurus) was 0.439; in assay [2] it was 0.0222; in [3], -0.0255; in [4], 0.554; in assay [5] it was 1.17; in assay [6] it was 0.347. In addition, the composite z-score in the assay with Sam68 (KHDRBS1) is 1.15; in [7], 0.79; in assay [8], 0.889; in assay [9], 1.38; in assay [10] it was 1.12; in assay [11], -0.113. Also, the composite z-score in assay [12] is -0.0921; in assay [13], 1.22; in assay [14], 1.32; in the assay on Lefty1 it was 1.14; in [16], 0.113. Further, the composite Z-score in [1] is 0.515 (inactive). Further, the z-score in [15] was -0.713; in assay [17], -0.448 (inactive).
With `CC(CCN1CCc2nc(-c3ccccc3)c(-c3ccccc3)cc2C1)=NOC(C)CN1CCCCc2nc(C)c(C)cc21` (stereo not given), the composite z-score was 0.56 with Albumin (Bos taurus); 0.0379 in [2]; -0.14 in [3]; 0.209 in [4]; 0.789 in assay [5]; 0.154 in assay [6]. The composite z-score in the assay on Sam68 (KHDRBS1) is 1.28; in assay [7], 0.308; in assay [8], 1.05; in [9], 0.605; in [10], 0.791; in assay [11], 0.718. Besides, the composite z-score worked out at 0.845 in assay [12]; 0.47 in assay [13]; 0.489 in assay [14]; 0.593 in the assay on Lefty1; 0.264 in assay [16]. For the same compound, the composite Z-score in assay [1] is 0.766 (inactive). Also, the z-score is 1.52 in assay [15] and -0.0959 (inactive) in assay [17].
For the compound `COC(=O)[C@H](C)NC(=O)CCC1CC(OC(=O)NCCc2ccc(F)cc2)CC2(CCCC(COC(=O)NCC(c3ccccc3)c3ccccc3)O2)O1` (stereo not given in full), the composite z-score is 0.675 in the assay with Albumin (Bos taurus); -0.0932 in [2]; -0.1 in assay [3]; 0.343 in assay [4]; 1.44 in assay [5]; 0.031 in assay [6]. In addition, the composite z-score in the assay on Sam68 (KHDRBS1) came to 1.22; in assay [7], 0.17; in assay [8] it was 0.714; in assay [9], 0.862; in assay [10], 1.18; in [11], 0.548. Also, the composite z-score was found to be 0.834 in assay [12]; 0.342 in assay [13]; 0.0725 in assay [14]; 0.483 with Lefty1; 0.958 in [16]. Besides, the composite Z-score in assay [1] was 0.269 (inactive). For the same compound, the results for the z-score in [15] and in assay [17] were 0.549 and 0.467 (inactive), respectively.
In the case of `Cn1c(=O)n2n(c1=O)[C@H]1[C@H](O)[C@@H]3O[C@@H]3C(=NOC[C@@H](O)COCc3ccco3)[C@H]1CC2`, the composite z-score with Albumin (Bos taurus) is 0.125; in assay [2], 0.236; in [3], -0.208; in assay [4], -0.142; in [5], 0.145; in assay [6] it was -0.0856. The composite z-score in the assay with Sam68 (KHDRBS1) was 0.373; in assay [7], 0.535; in assay [8] it was 0.59; in assay [9] it was -0.272; in assay [10], 0.722; in assay [11] it was 0.0225. The composite z-score in [12] was 0.617; in [13], 0.357; in assay [14], 0.468; with Lefty1, 0.777; in assay [16], -0.0253. In [1], the composite Z-score is -0.383 (inactive). Also, the results for the z-score in [15] and in [17] were 0.596 and -0.508 (inactive), respectively.
For the compound `COc1ccc([Si](C)(C)[C@@H]2[C@@H](CCO)O[C@]3(C(=O)N(Cc4ccc(NC(C)=O)cc4)c4ccccc43)[C@H]2C)cc1`, the composite z-score is 0.78 in the assay with Albumin (Bos taurus); 0.217 in assay [2]; 0.0884 in [3]; 0.574 in assay [4]; 1.08 in [5]; 0.222 in assay [6]. For the same compound, the composite z-score with Sam68 (KHDRBS1) turned out to be 1.15; in [7], 0.465; in assay [8], 1.1; in [9], 1.92; in [10] it was 1.22; in assay [11], 0.11. The composite z-score in assay [12] was 0.963; in [13] it was 1.07; in [14], 0.228; in the assay with Lefty1, 0.727; in assay [16], 0.771. Moreover, the composite Z-score in [1] is 0.19 (inactive). The z-score in assay [15] is -0.898; in assay [17], 0.377 (inactive).
